High-throughput results (PubChem)
Most compounds without a hit are left out; they make up all but 10% or so of the library.
HPGD inh: qHTS Assay for Inhibitors of HPGD (15-Hydroxyprostaglandin Dehydrogenase); 15-hydroxyprostaglandin dehydrogenase [NAD(+)] (Homo sapiens), P15428; Potency, µM, most hits filed as inhibitors; purified HPGD, NADH fluorescence kinetic, PGE2 substrate; actives 4.3% (n = 150,000)
Target sequence (P15428 whole entry, looked up): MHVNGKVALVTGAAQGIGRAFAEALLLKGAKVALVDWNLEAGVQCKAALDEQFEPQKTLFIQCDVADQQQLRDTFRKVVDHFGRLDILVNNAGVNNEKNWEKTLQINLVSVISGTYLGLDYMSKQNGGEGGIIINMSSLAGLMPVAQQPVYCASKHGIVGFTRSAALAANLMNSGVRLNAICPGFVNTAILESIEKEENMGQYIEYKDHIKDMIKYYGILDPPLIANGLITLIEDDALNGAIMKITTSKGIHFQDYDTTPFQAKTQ
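NADH formation kinetics: reaction with 30 uM PGE2 and 1 mM NAD+ (final), 20 nM enzyme, Tris-HCl pH 8 with Tween 20, after 15 min compound preincubation at room temperature. Fluorescence change, last versus first of five reads.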
ALDH1A1 block: qHTS Assay for Inhibitors of Aldehyde Dehydrogenase 1 (ALDH1A1); Potency, µM (series often up to 75.3 µM), actives largely listed as inhibitors; Purified ALDH1A1, NADH fluorescence, propionaldehyde substrate; Aldehyde dehydrogenase 1A1 (Homo sapiens), P00352; actives 7.3% (n = 220,000)
PNC assembly inh: High Content Assay for Compounds that inhibit the Assembly of the Perinucleolar Compartment; PC3M PTB-GFP, PNC prevalence imaging, 16 h; hits give low values; activity change (PNC), negative = inhibition, % at 10 µM; actives 3.1% (n = 140,000);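 active = readout at or below -70, meaning at least 70% loss of cells showing the perinucleolar compartment, a nuclear body marking cancer cells; inconclusive = readout between -30 and a set limit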
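Read-out is percentage of cells bearing a perinucleolar compartment, from automated 20x imaging of fixed, Hoechst-stained PC3M PTB-GFP cells. Cells were seeded 4 h, then exposed 16 h to compound (23 nl of library stock) in duplicate plates.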
ALOX12 inhib: qHTS Assay for Inhibitors of 12-hLO (12-human lipoxygenase). actives 0.12% (n = 150,000). purified 12-hLO, xylenol orange hydroperoxide absorbance. Potency, µM (titrated, usually from 57.1 µM), hits mostly inhibitors; active = well fitted inhibition curve with a large enough effect; inconclusive = small, poorly fitted or top-dose-only effect; also: nearly all actives have a fitted effect of over 55% in size
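150 nM 12hLO, 25 mM Hepes pH 7.0 + 0.01% Triton X-100; cpd preinc 15 min RT; 40 uM arachidonic acid, 30 min RT; Fe-XO 30 min; A573/A405 ratio as read-out.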
LMNA splice mod: qHTS Assay for Modulators of Lamin A Splicing. HeLa LMNA splicing GFP/RFP minigene ratio, 48 h. Potency, µM (highest dose often 46.1 µM), actives largely listed as inhibitors. actives 0.01% (n = 200,000); active = well fitted inhibition curve with a large enough effect in the signal ratio, with a control signal flat, not every such curve was filed as active; inconclusive = small, poorly fitted or top-dose-only effect, or effect the other way, or a change in a side signal; the % refers to the signal ratio
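S3 HeLa cells stably expressing lamin A-EGFP splicing minigene plus DsRed2, 600 cells/well, 48 h compound exposure at 37C. Laser-scanning cytometry; analysed as GFP (500-530 nm)/RFP (575-640 nm) total intensity ratio; 0.5% DMSO vehicle.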
A number is an active result; – = inactive; ? = inconclusive; · = no result shown; [ ] = remark or other dose. Unless noted, calls follow the shape of the dose curve; as a rule, active = well fitted inhibition curve with a large enough effect (not every such curve was filed as active); inconclusive = small, poorly fitted or top-dose-only effect, or another doubt; inactive = no such curve, though single readings can be large or run the other way.

SMILES	HPGD inh	ALDH1A1 block	PNC assembly inh	ALOX12 inhib	LMNA splice mod
CCn1cc(C(=O)O)c(=O)c2cc(F)c(N3CCN[C@@H](C)C3)c(F)c21	?	?	·	–	–
O=C1C(=O)c2ccc(-c3ccccc3)cc2-c2ccccc21	–	–	-105	–	?
[O-][N+]1=c2ccc(Nc3ccccc3)cc2=NC12CCCCC2	–	3.5µM	–	–	?
CCOC(=O)C1=C(Cc2ccc(C)cc2)C(=O)c2ccccc2C1=O	13µM	?	–	?	?
COc1ccc(C(=O)NN=C(Cc2ccccc2)Cc2ccccc2)cc1OC	–	?	–	–	–
COc1cc(NC(=S)N2CCN(C(=O)c3ccco3)CC2)c(OC)cc1Cl	31.6µM	25.1µM	–	–	–
CC(C)[C@@H](CC(=O)N[C@@H]1CCNC[C@H]1C(=O)N[C@H](CC(=O)N[C@@H](CCC(=O)O)CC(=O)O)Cc1c[nH]c2ccccc12)NC(=O)C[C@H](Cc1ccccc1)NC(=O)[C@@H]1CCCC[C@H]1N	–	–	·	–	·
COc1ccccc1Nc1nc(-c2cccs2)cs1	–	4µM	–	–	–
CCOC(=O)C1=C(C)NC(=S)NC1c1ccc(-c2ccc(Cl)cc2)o1 (configuration not stated)	–	4.5µM	–	?	?
CC[N+](CC)(CCNC(=O)C(=O)NCC[N+](CC)(CC)Cc1ccccc1Cl)Cc1ccccc1Cl	–	–	·	–	–
CC(=O)Nc1ccc(C(=O)Nc2nc(-c3ccccn3)cs2)cc1	·	?	·	·	–
CC1=NOC(=O)/C1=C\c1ccc(-c2ccc(Cl)cc2Cl)o1	1.8µM	10µM	–	–	?
CC1CCN(C(=O)c2ccc(CSc3nc4ccncc4n3Cc3ccc(F)cc3)cc2)CC1	0.79µM	–	–	–	?
Cc1nn(CCC(=O)NNC(=S)Nc2ccc(F)cc2)c(C)c1Br	–	?	?	–	–
O=C(c1ccccc1)C1O[C@H]1c1ccccc1 (some centres not stated)	–	–	·	·	·
CC/C(=N\O)c1c(O)c2c(n(-c3ccccc3)c1=O)CCCC2	–	–	–	–	–
O=C(C1=C(O)C(=O)N(CCc2ccccc2)C1c1ccncc1)c1cc2ccccc2o1 (configuration not stated)	·	18.9µM	·	·	·
Clc1cccc(NCc2nnc(SCc3ccc(Cl)cc3Cl)o2)c1	–	–	-118.8	–	?
COc1ccc(-n2c(C)cc(C(=O)NC3CCCCC3)c2C)cc1	1.1µM	7.9µM	–	–	–
COC(=O)c1ccc(C2c3c(oc4ccccc4c3=O)C(=O)N2CCCN2CCOCC2)cc1 (configuration not stated)	–	?	–	–	–
C/C(NC1CCCC1)=C(/C#N)C(N)=O	–	–	–	–	–
CC(=O)c1cccc(CN2CCN(Cc3ccc(F)cc3)C(CCO)C2)c1 (configuration not stated)	·	28µM	·	·	–
CCOc1ccc(CNC(=O)C2CCN(S(=O)(=O)N3CCCCC3)CC2)cc1	·	·	·	·	–
CCCc1nc2ccc(NC(=O)c3ccco3)cc2c(=O)n1Cc1ccccc1Cl	–	–	-100	–	–
COC(=O)c1scc(-c2ccc(C)cc2)c1S(=O)(=O)N1CCN(c2cccc(OC)c2)CC1	·	·	·	·	–
SMILES	HPGD inh	ALDH1A1 block	PNC assembly inh	ALOX12 inhib	LMNA splice mod
O=C(CSC1=NCCS1)Nc1ccccc1F	28.2µM	8.91µM	?	–	–
CN(Cc1ccc(-n2cccn2)cc1)C(=O)c1cnn2c1NC(c1ccco1)CC2C(F)(F)F (configuration not stated)	–	7.9µM	–	–	?
O=C1C(Cl)=C(N2CCOCC2)C(=O)N1c1ccccc1Cl	–	?	–	–	–
CN1CCN(c2ncc3ncc(=O)n(CCc4ccccc4)c3n2)CC1	·	?	·	·	–
NCC(O)COc1cccc2ccccc12 (configuration not stated)	·	–	·	·	·
CN(C)/C=C1\C(=O)ON=C1c1ccccc1	·	–	·	·	–
COc1ccccc1C(=O)Nc1ccc(S(=O)(=O)N2CCc3ccccc32)cc1	–	?	–	–	–
O=C(C1CCCCC1)N1CCC(n2nnc3ccccc32)CC1	–	14µM	–	–	–
O=C1C2=C(S[C@@H]3O[C@H](CO)[C@@H](O)[C@H](O)[C@H]3O2)C(=O)c2ccccc21	?	1.41µM	·	·	·
O=C(CN1C(=O)C2CCCCC2C1=O)Nc1ccc(S(=O)(=O)Nc2ncccn2)cc1 (configuration not stated)	·	–	·	·	·
CC(=O)c1ccc(NC(=S)N2CCN(c3cccc(Cl)c3)CC2)cc1	·	–	·	·	?
Cc1ccc(S(=O)(=O)Oc2ccc(/C=C(/NC(=O)c3ccccc3)C(=O)NC(C)C(=O)O)cc2)cc1 (configuration not stated)	·	4µM	·	·	·
COc1ccc(CNc2ncnc3ccc(-c4cccc(NS(C)(=O)=O)c4)cc23)c(OC)c1	·	–	·	·	?
CCOC(=O)c1c(S(=O)(=O)N2CCC(C(=O)Nc3ccc(C)cc3C)CC2)c(C)n(C)c1C	·	·	·	·	–
CCOC(=O)c1ccc(N2C(=O)CC(SCC(=O)Nc3ccc(S(N)(=O)=O)cc3)C2=O)cc1 (configuration not stated)	·	1.6µM	·	·	·
COc1ccc(C(=S)N2CCCC2)cc1	–	–	–	–	–
COc1cccc(S(=O)(=O)c2nc(C)c3c(n2)CCC3)c1	·	6.3µM	·	·	·
Cc1cc(C)cc(N2C(=O)CSC23C(=O)N(Cc2c(F)cccc2Cl)c2ccccc23)c1 (configuration not stated)	·	·	·	·	–
Cc1nnc(SCc2nnc(-c3cccs3)o2)s1	·	–	·	·	–
COc1ccc(N2CCN(C(c3cc4cc(C)ccc4[nH]c3=O)c3nnnn3Cc3ccccc3)CC2)cc1 (configuration not stated)	–	14µM	?	–	?
COCCNC(=O)c1cnn(-c2ccc(C)cc2C)c1C1CCN(C(=O)OC(C)(C)C)CC1	·	·	·	·	–
COc1ccc(-c2nc3ccccc3n2Cc2ccc(C)cc2)cc1	–	–	-82	–	?
O=C(NC(=S)Nc1ccc2c(c1)OCO2)c1ccc(Cl)cc1	–	14µM	–	–	–
CCN(CC)CCc1c(C)[nH]c(C(=O)OCc2ccccc2)c1C	–	20µM	?	–	–
Cc1cccc(N/C=C(\[N+](=O)[O-])S(=O)(=O)c2ccccc2)c1C	·	25µM	·	·	–
SMILES	HPGD inh	ALDH1A1 block	PNC assembly inh	ALOX12 inhib	LMNA splice mod
Cc1ccc(OCc2cc(=O)n3cc(C)sc3n2)c(NC(=O)c2ccco2)c1	·	·	·	·	–
COc1ccc2nc(-c3cccc(N)c3)[nH]c2c1	?	–	–	–	–
CCC(=O)NCCn1c(C)cc2ccccc21	–	–	–	–	–
c1ccc2[nH]c(SCc3cscn3)nc2c1	–	–	-103.1	–	–
COC(=O)c1c(NC(=S)NC(=O)c2ccco2)sc2c1CCCC2	–	?	–	–	–
Cc1ccccc1CSCC(=O)NCc1ccco1	11µM	16µM	–	–	?
CN(c1ccc(C(=O)N2CCCCC2)cc1)S(=O)(=O)c1ccccc1	0.447µM	–	–	–	?
CCOC(=O)c1sc(N(Cc2ccccc2)C(=O)CSc2nnc(C3CC3)n2N)nc1C	20µM	–	–	–	–
